“And” between values parts separate entries of the source, which are not always exact repeats. Equal entries are not always repeated. The whole screen tested about 5,500 compounds, of which about 2,000 (36%) were called active. Inconclusive results (about 18%) are left out. Rule as the data show it: active = normalized growth mostly below about 0.91 (no sharp cut-off); inconclusive = no clear call, values can overlap the other calls; inactive = mostly above about 0.92. Some of the results follow.
Assay: chemical genetic growth profiling, strain panel (AID 1159580);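 also: tested at 20 µM; growth read once vehicle control cultures reached saturation at 30 °C; 1 = growth at the plate median or of vehicle wells; lower values mean less growth of the strain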
Conditions: growth OD

Measured: normalized growth

CC1COc2c(N3CCN(C)CC3)c(F)cc3c(=O)c(C(=O)O)cn1c23 (stereo not drawn)
inactive: S. cerevisiae deletion strains, locus YJR066W, strain TOR1, active compounds read low 0.948 | S. cerevisiae deletion strains, locus YKL009W, strain mrt4, active compounds read low 1.03 | S. cerevisiae deletion strains, locus YKL068W, active compounds read low 1.02 | S. cerevisiae deletion strains, locus YKL085W, strain MDH1 (second series), active compounds read low 1 | S. cerevisiae deletion strains, locus YKL085W, strain MDH1, active compounds read low 1 | S. cerevisiae deletion strains, locus YKL160W, strain elf1, active compounds read low 0.971 | S. cerevisiae deletion strains, locus YKL190W, strain CNB1, active compounds read low 1.01 | S. cerevisiae deletion strains, locus YKR001C, strain vps1, active compounds read low 1.03 | S. cerevisiae deletion strains, locus YKR026C, strain gcn3, active compounds read low 0.988 | S. cerevisiae deletion strains, locus YKR091W, strain srl3, active compounds read low 0.984 | S. cerevisiae deletion strains, locus YLL001W, strain dnm1, active compounds read low 0.958 | S. cerevisiae deletion strains, locus YLL026W, active compounds read low 0.998 | S. cerevisiae deletion strains, locus YLL041C, strain sdh2, active compounds read low 0.987 | S. cerevisiae deletion strains, locus YLR027C, strain aat2, active compounds read low 0.997 | S. cerevisiae deletion strains, locus YLR039C, strain RIC1, active compounds read low 1.03 | S. cerevisiae deletion strains, locus YLR058C, strain SHM2, active compounds read low 1.01 | S. cerevisiae deletion strains, locus YLR102C, strain apc9, active compounds read low 1.02 | S. cerevisiae deletion strains, locus YLR113W, strain HOG1, active compounds read low 0.942 | S. cerevisiae deletion strains, locus YLR221C, strain rsa3, active compounds read low 0.979 | S. cerevisiae deletion strains, locus YLR258W, strain gsy2, active compounds read low 0.994 | S. cerevisiae deletion strains, locus YLR262C, strain YPT6 (second series), active compounds read low 0.966 | S. cerevisiae deletion strains, locus YLR262C, strain YPT6, active compounds read low 1.07 | S. cerevisiae deletion strains, locus YLR268W, strain sec22, active compounds read low 1.01 | S. cerevisiae deletion strains, locus YLR320W, strain mms22, active compounds read low 0.961 | S. cerevisiae deletion strains, locus YLR330W, strain CHS5, active compounds read low 1.01 | S. cerevisiae deletion strains, locus YLR342W, strain FKS1 (second series), active compounds read low 1 | S. cerevisiae deletion strains, locus YLR342W, strain FKS1, active compounds read low 0.976 | S. cerevisiae deletion strains, locus YLR357W, strain rsc2, active compounds read low 0.967 | S. cerevisiae deletion strains, locus YLR370C, strain arc18, active compounds read low 0.98 | S. cerevisiae deletion strains, locus YLR371W, strain rom2, active compounds read low 1.02 | S. cerevisiae deletion strains, locus YLR384C, strain iki3, active compounds read low 0.965 | S. cerevisiae deletion strains, locus YLR418C, strain cdc73, active compounds read low 1.02 | S. cerevisiae deletion strains, locus YML016C, strain PPZ1, active compounds read low 1 | S. cerevisiae deletion strains, locus YML032C, strain rad52, active compounds read low 1.01 | S. cerevisiae deletion strains, locus YML120C, strain ndi1, active compounds read low 0.984 | S. cerevisiae deletion strains, locus YML124C, strain tub3, active compounds read low 1.01 | S. cerevisiae deletion strains, locus YMR058W, strain fet3, active compounds read low 0.985 | S. cerevisiae deletion strains, locus YMR078C, strain ctf18, active compounds read low 1.01 | S. cerevisiae deletion strains, locus YMR125W, strain sto1, active compounds read low 0.981 | S. cerevisiae deletion strains, locus YMR129W, active compounds read low 0.99 | S. cerevisiae deletion strains, locus YMR205C, strain PFK2, active compounds read low 0.959 | S. cerevisiae deletion strains, locus YMR223W, strain ubp8, active compounds read low 1.02 | S. cerevisiae deletion strains, locus YMR231W, strain pep5, active compounds read low 0.981 | S. cerevisiae deletion strains, locus YMR307W, strain GAS1, active compounds read low 1.09 | S. cerevisiae deletion strains, locus YNL067W, strain RPL9B, active compounds read low 1 | S. cerevisiae deletion strains, locus YNL071W, strain lat1, active compounds read low 0.987 | S. cerevisiae deletion strains, locus YNL128W, strain TEP1, active compounds read low 1.03 | S. cerevisiae deletion strains, locus YNL153C, strain GIM3, active compounds read low 1.05 | S. cerevisiae deletion strains, locus YNL183C, strain NPR1, active compounds read low 0.928 | S. cerevisiae deletion strains, locus YNL197C, strain WHI3, active compounds read low 1.01 | S. cerevisiae deletion strains, locus YNL209W, strain ssb2, active compounds read low 0.988 | S. cerevisiae deletion strains, locus YNL224C, strain SQS1, active compounds read low 1.01 | S. cerevisiae deletion strains, locus YNL233W, strain BNI4, active compounds read low 1 | S. cerevisiae deletion strains, locus YNL248C, strain rpa49, active compounds read low 0.982 | S. cerevisiae deletion strains, locus YNL250W, strain rad50, active compounds read low 1.01 | S. cerevisiae deletion strains, locus YNL271C, strain bni1, active compounds read low 1.02 | S. cerevisiae deletion strains, locus YNL298W, strain CLA4, active compounds read low 1.02 | S. cerevisiae deletion strains, locus YNL307C, strain MCK1, active compounds read low 1.02 | S. cerevisiae deletion strains, locus YNL322C, strain KRE1 (second series), active compounds read low 0.978 | S. cerevisiae deletion strains, locus YNL322C, strain KRE1, active compounds read low 0.995 | S. cerevisiae deletion strains, locus YNR049C, strain mso1, active compounds read low 0.986 | S. cerevisiae deletion strains, locus YNR052C, strain pop2, active compounds read low 1.03 | S. cerevisiae deletion strains, locus YOL006C, strain TOP1, active compounds read low 1.02 | S. cerevisiae deletion strains, locus YOL012C, strain htz1 1.78 | S. cerevisiae deletion strains, locus YOL147C, strain pex11, active compounds read low 1.01 | S. cerevisiae deletion strains, locus YOR001W, strain rrp6, active compounds read low 1.01 | S. cerevisiae deletion strains, locus YOR061W, strain CKA2, active compounds read low 1.01 | S. cerevisiae deletion strains, locus YOR069W, strain VPS5, active compounds read low 1 | S. cerevisiae deletion strains, locus YOR070C, strain gyp1, active compounds read low 0.994 | S. cerevisiae deletion strains, locus YOR080W, strain dia2, active compounds read low 0.984 | S. cerevisiae deletion strains, locus YOR083W, strain WHI5 (second series), active compounds read low 1.02 | S. cerevisiae deletion strains, locus YOR083W, strain WHI5, active compounds read low 0.953 | S. cerevisiae deletion strains, locus YOR106W, strain vam3, active compounds read low 0.971 | S. cerevisiae deletion strains, locus YOR136W, strain idh2, active compounds read low 1.01 | S. cerevisiae deletion strains, locus YOR144C, strain elg1, active compounds read low 1.01 | S. cerevisiae deletion strains, locus YOR184W, strain ser1, active compounds read low 1.02 | S. cerevisiae deletion strains, locus YOR231W, strain MKK1, active compounds read low 0.972 | S. cerevisiae deletion strains, locus YOR265W, strain rbl2, active compounds read low 0.989 | S. cerevisiae deletion strains, locus YOR270C, strain vph1, active compounds read low 0.965 | S. cerevisiae deletion strains, locus YOR290C, strain snf2, active compounds read low 0.985 | S. cerevisiae deletion strains, locus YOR316C, strain cot1, active compounds read low 1.01 | S. cerevisiae deletion strains, locus YPL051W, strain arl3, active compounds read low 0.98 | S. cerevisiae deletion strains, locus YPL055C, strain LGE1, active compounds read low 1.03 and 1.01 | S. cerevisiae deletion strains, locus YPL078C, strain atp4, active compounds read low 0.966 | S. cerevisiae deletion strains, locus YPL106C, strain sse1, active compounds read low 0.965 | S. cerevisiae deletion strains, locus YPL240C, strain hsp82, active compounds read low 0.999 | S. cerevisiae deletion strains, locus YPL256C, strain CLN2, active compounds read low 1 | S. cerevisiae deletion strains, locus YPR119W, strain clb2, active compounds read low 1.01 | S. cerevisiae deletion strains, locus YPR141C, strain kar3, active compounds read low 1.01 | S. cerevisiae deletion strains, locus YPR163C, strain tif3, active compounds read low 1.01 | S. cerevisiae deletion strains, locus YPR167C, strain met16, active compounds read low 1.01 | S. cerevisiae deletion strains, strain wtn01, active compounds read low 1.01 | S. cerevisiae strains, strain wild type, active compounds read low 1.01

Source: PubChem BioAssay AID1159580 (chemical genetic matrix, 2015)
